# Test results: PubChem BioAssay (NCATS)
# Inconclusive results are not listed. Entries that show only a call come without a potency. Activity calls are given as the source filed them. The call rests on the fitted dose curve; in most records, active means well fitted inhibition curve with a large enough effect; inconclusive means small, poorly fitted or top-dose-only effect; inactive means flat fitted curve, though single readings scatter.
# System: DFO2036
# Test: qHTS profiling for inhibitors of Plasmodium falciparum proliferation (AID 504749); further: nearly all actives have a fitted effect of over 60% in size
# Details: P. falciparum in erythrocytes, SYBR Green DNA, 72 h; series mostly up to 28.7 µM
# Source text: NIH National Institute of Allergy and Infectious Diseases [NIAID] NIH Chemical Genomics Center [NCGC] MLPCN Grant: None Assay Provider: Xinzhuan Su, NIAID NCGC Assay Overview: Plasmodium falciparum is a virulent malarial parasite that kills 1-2 million people worldwide each year. Transmitted by mosquitoes, the sporozoite form of the parasite enters the blood stream to infect hepatocytes, where they become merozoites that infect red blood cells (erythrocytes). Within erythrocytes, merozoites begin a […] cycle of growth and division, after which the parasite is released to infect new red blood cells. Gametocytes, which form within erythrocytes as well, circulate in the bloodstream and are ingested by the mosquito, thereby completing the life cycle. To profile malarial isolates for differential chemical responses and to identify inhibitors of malarial growth, an assay that measures P. falciparum growth and replication within erythrocytes was employed. This assay uses a DNA binding fluorescent dye (SYBR Green) to detect parasite DNA following cell lysis. Because mature erythrocytes lack DNA, only Plasmodium-derived DNA is detected.
# NCGC Assay Protocol Summary: The SYBR Green viability assay was adapted from a method described previously (Plouffe et al., 2008). For screening 3 ul culture medium was dispensed into 1536 well black clear bottom plates (Aurora Biotechnologies) using a Multidrop Combi (Thermo Fisher Scientific Inc.), 23 nL compounds in DMSO were added by a pin tool (Kalypsys), and 5 ul of erythrocytes infected with P. falciparum (0.3% parasitemia, 2.5% hematocrit final concentration) were added. The plates were incubated at 37 C in a humidified incubator in 5% CO2 for 72 h, and 2 ul lysis buffer (20 mM Tris HCl, 10 mM EDTA, 0.16% saponin, 1.6% triton X, 10X SYBR Green I supplied as 10,000X […] by Invitrogen) was added to each well. The plates were mixed for 25 sec with gentle shaking and incubated overnight at room temperature in the dark. The following morning, fluorescence intensity at 485(14) nm excitation and 535(25) nm emission wavelengths was measured on an EnVision (Perkin Elmer) plate reader. Plate reads were normalized relative to the control inhibitor (0.29 uM artemisinin) and vehicle (DMSO) wells present on each plate and then corrected by an algorithm using vehicle-only control plates at the beginning and end of the compound plate stack.
# Potency means the concentration at half of the fitted maximal effect.
row,Structure (SMILES),Potency
1,Oc1ccc(/C=C\c2cc(O)cc(O)c2)cc1,inactive
2,C=C1/C(=C\C=C2/CCC[C@]3(C)[C@@H]([C@H](C)CCCC(C)(C)O)CC[C@@H]23)C[C@@H](O)C[C@@H]1O,inactive
3,COc1ccc(CCNC[C@@H](O)c2ccc(O)cc2)cc1OC,inactive
4,CN1C(=O)CCC1c1cccnc1 (centres undefined),inactive
5,N[C@H](Cc1ccc(O)c(O)c1)C(=O)O,inactive
6,CN1C[C@H](C(=O)N[C@]2(C)O[C@@]3(O)C4CCCN4C(=O)[C@H](Cc4ccccc4)N3C2=O)C[C@@H]2c3cccc4[nH]cc(c34)C[C@H]21 (some centres undefined),7.94 µM (active)
7,CN=C(N)NCCCC(N)C(=O)O (centres undefined),inactive
8,CC(C)C[C@H]1C(=O)N2CCCC2[C@]2(O)O[C@](NC(=O)[C@@H]3C=C4c5cccc6[nH]c(Br)c(c56)C[C@H]4N(C)C3)(C(C)C)C(=O)N12 (some centres undefined),11.2 µM (active)
9,CC(/C=C1\SC(=S)N(CC(=O)O)C1=O)=C\c1ccccc1,inactive
10,C[C@@H]1[C@H](O)[C@@H](C)/C=C/C=C/C=C/C=C/C=C/C=C/C=C/[C@H](O[C@@H]2O[C@H](C)[C@@H](O)[C@H](N)[C@@H]2O)C[C@@H]2O[C@](O)(C[C@@H](O)C[C@@H](O)[C@H](O)CC[C@@H](O)C[C@@H](O)CC(=O)O[C@H]1C)C[C@H](O)[C@H]2C(=O)O,inactive
11,C=C1CCC2[C@](C)(CO)C(O)CC[C@]2(C)C1C/C=C1/C(=O)OCC1O (some centres undefined),inactive
12,C[C@@]12C(=O)OC(=O)[C@]1(C)[C@H]1CC[C@@H]2O1,3.98 µM (active)
13,CO[C@H]1/C=C/O[C@@]2(C)Oc3c(C)c(O)c4c(O)c(c(/C=N\N5CCN(C6CCCC6)CC5)c(O)c4c3C2=O)NC(=O)/C(C)=C\C=C\[C@H](C)[C@H](O)[C@@H](C)[C@@H](O)[C@@H](C)[C@H](OC(C)=O)[C@@H]1C,1.41 µM (active)
14,COc1cc2c(cc1OC)C(c1ccccc1)CN(C)CC2 (centres undefined),inactive
